Results on 26 molecules are retold here after PubChem BioAssay (Tox21).

A short description of assay [1]: qHTS RealTime-Glo MT Cell Viability Assay in HepG2 cells - 32 hour (AID 1224877). Also: nearly all actives have a fitted effect of over 55% in size. The gist of the method: (§1)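 Tox21 10K library screened in qHTS format on HepG2 cells carrying RealTime-Glo reagents. Compounds were added after a 5 h preincubation, and the luminescent signal from continuous culture was measured repeatedly during 40 h treatment.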
On the technique in general: In qHTS, concentration-response curves come from the screen itself.

Assay [2] can be described thus: A CellTox Green Cytotoxicity Assay to monitor cytotoxicity in HepG2 cells - 24 hour (AID 1224878). Also: nearly all actives have a fitted effect of over 45% in size. The gist of the method: (§2)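 Read-out is fluorescence of a cyanine dye excluded from live cells that stains DNA of dead HepG2 cells, with signal proportional to cytotoxicity. Plates were read at 0, 8, 16, 24, 32 and 40 h after compound addition.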
Assay [3] can be described thus: A CellTox Green Cytotoxicity Assay to monitor cytotoxicity in HepG2 cells - 40 hour (AID 1224879). Also: nearly all actives have a fitted effect of over 40% in size. Also: potency is read from the fitted curve at half-maximal effect. The method, boiled down:
as §2

Assay [4] in a line: qHTS RealTime-Glo MT Cell Viability Assay in HEK293 cells - 0 hour (AID 1224880). Also: nearly all actives have a fitted effect of over 45% in size. Also: potency is read from the fitted curve at half-maximal effect. As to activity change, negative = cytotoxicity: top concentration of the series differs between compounds. The method, boiled down: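 Cells were seeded together with NanoLuc luciferase and a prosubstrate that viable cells reduce to a luciferase substrate. After a 5 h incubation at 37 C/5% CO2, compounds were added and luminescence was measured repeatedly during 40 h of treatment.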
Assay [5] is described as follows: A CellTox Green Cytotoxicity Assay to monitor cytotoxicity in HEK293 cells - 32 hour (AID 1224881). Also: nearly all actives have a fitted effect of over 40% in size. Also: potency is read from the fitted curve at half-maximal effect. The method, boiled down: (§3)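 Nonlytic real-time cytotoxicity: HEK293 + CellTox Green reagent plated, 5 h preincubation, pintool compound addition (23 nL in DMSO), 37 C for 40 h, fluorescence measured at successive time points.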
Assay [6] in a line: A CellTox Green Cytotoxicity Assay to monitor cytotoxicity in HepG2 cells - 0 hour (AID 1224882). Also: nearly all actives have a fitted effect of over 35% in size. The gist of the method: as §2
A short description of assay [7]: A CellTox Green Cytotoxicity Assay to monitor cytotoxicity in HepG2 cells - 32 hour (AID 1224883). Also: nearly all actives have a fitted effect of over 50% in size. The gist of the method: as §2
Assay [8] can be described thus: A CellTox Green Cytotoxicity Assay to monitor cytotoxicity in HEK293 cells - 8 hour (AID 1224884). Also: nearly all actives have a fitted effect of over 35% in size. The method, boiled down: as §3
The nature of assay [9]: qHTS RealTime-Glo MT Cell Viability Assay in HepG2 cells - 16 hour (AID 1224885). Also: nearly all actives have a fitted effect of over 50% in size. The gist of the method:
as §1

Assay [10] in a line: qHTS RealTime-Glo MT Cell Viability Assay in HEK293 cells - 24 hour (AID 1224886). Also: nearly all actives have a fitted effect of over 50% in size. Also: potency is read from the fitted curve at half-maximal effect. As to activity change, negative = cytotoxicity: top concentration of the series differs between compounds. The method, boiled down:
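Luminescence generated by NanoLuc from substrate produced by living HEK293 cells served as the viability signal. Each value reflects the reading at its stated time point during continuous 40 h compound exposure at 37 C.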

Molecules are shown by their SMILES. Values without a mark were called inactive. Records with an inconclusive call do not appear. Active and inactive are the calls of the source. Calls follow the shape of the dose curve; as a rule, active = well fitted curve in the direction sought with a large enough effect in the repeat runs; inconclusive = weak or mixed curves; inactive = no such curve, though single readings can be large; an effect the other way counts as inactive or inconclusive.
% is scaled to controls: 0 for no effect and ±100 for the full control effect.

For `CCC(C)OC(C)CC` (stereo not given), the result in assay [1] and in assay [9] was inactive. Moreover, the Potency entry in assay [2], in assay [3], in [4], in assay [5], in [6] and in assay [7] was “inactive” throughout. Also, the Potency entry in assay [8] and in assay [10] was “inactive” in each case.
In the case of `C[C@]12CCC(=O)C=C1CC[C@H]1[C@@H]3CC[C@](O)(C(=O)CO)[C@@]3(C)C[C@H](O)[C@@]12F`, the result in assay [1] and in [9] was inactive. Further, the Potency entry in [2], in assay [3], in assay [5], in assay [6], in assay [7] and in [8] was “inactive” throughout. Also, the Potency result in [10] is “inactive”. Moreover, in [4], the Potency was 9.52 µM (active).
On to `CC(=O)c1cc(C)oc1C`, for which the outcome in [1] and in [9] was inactive. The Potency entry in assay [2], in assay [3], in assay [4], in assay [5], in assay [7] and in assay [8] was “inactive” throughout. In addition, the Potency result in [10] was “inactive”.
As to `CC(O)COC(C)(C)C` (stereo not given), the call in [1] and in assay [9] was inactive. For the same molecule, the Potency entry in assay [2], in assay [3], in assay [4], in assay [6], in [7] and in [8] was “inactive” in each case. The Potency entry in assay [10] is “inactive”.
Take `CN1C[C@@H]2C[C@H]1CN2c1cc2c(cc1F)c(=O)c(C(=O)O)cn2C1CC1`: the activity change, negative = cytotoxic in [1] is 4.04% [at 15.8 µM]; in [9], 6.14% [at 15.8 µM]. The cytotoxicity in assay [2] was 0.282% [at 15.8 µM]; in assay [6] it was 2.16% [at 15.8 µM]. The cytotoxicity increase was 4.83% [at 15.8 µM] in [3], 0.396% [at 15.8 µM] in assay [7] and -14% [at 15.8 µM] in assay [8]. The activity change, negative = cytotoxicity in assay [4] was -2.3% [at 15.8 µM]; in assay [10], 4.15% [at 15.8 µM].
As to `OC[C@H]1O[C@@H](O[C@@H]2[C@@H](CO)O[C@](O)(CO)[C@H]2O)[C@H](O)[C@@H](O)[C@H]1O`, the molecule was called inactive in [1] and in assay [9]. The Potency entry in assay [2], in assay [3], in [4], in assay [5], in [7] and in [8] was “inactive” each time. The Potency result in assay [10] is “inactive”.
On to `CCCCCCC1(C)CCC(=O)O1` (stereo not given), for which the molecule was called inactive in [1] and in assay [9]. Moreover, the Potency result in assay [2], in assay [3], in assay [4], in [5], in assay [7] and in assay [8] was “inactive” in each case. Besides, the Potency entry in assay [10] was “inactive”.
`CC(C)[C@H]1CC[C@H](C)C[C@@H]1O`: the result in [1] and in [9] was inactive. Also, the Potency entry in [2], in [3], in assay [4], in [6], in [7] and in [8] was “inactive” in each case. Also, the Potency entry in assay [10] was “inactive”.
For the molecule `O=C(O)CSCC(=O)NC1CCSC1=O` (stereo not given), the result in assay [1] and in [9] was inactive. The Potency result in assay [2], in assay [3], in assay [4], in assay [6], in [7] and in assay [8] was “inactive” each time. Also, the Potency result in [10] is “inactive”.
In the case of `O=C(Cl)c1ccccc1[N+](=O)[O-]`, the molecule was classed as inactive in assay [1] and in assay [9]. Further, the Potency result in [2], in assay [3], in [4], in assay [5], in [7] and in [8] was “inactive” throughout. Also, in assay [10], the Potency result was “inactive”.
Regarding `O=[N+]([O-])c1c(Cl)cc(Cl)cc1Cl`, the result in assay [1] and in [9] was inactive. The Potency entry in assay [2], in assay [3], in assay [4], in [6], in assay [7] and in assay [8] was “inactive” throughout. In addition, the Potency entry in assay [10] is “inactive”.
For `COC(=O)/C=C\C(=O)O`, the molecule was called inactive in [1] and in assay [9]. Besides, the Potency entry in assay [2], in [3], in [4], in assay [6], in assay [7] and in assay [8] was “inactive” in each case. Further, the Potency result in assay [10] is “inactive”.
`COc1cc2c(cc1OC)C(=O)C(CC1CCN(Cc3ccccc3)CC1)C2` (stereo not given): the outcome in [1] and in assay [9] was inactive. Moreover, the Potency result in [2], in [4], in assay [5] and in assay [8] was “inactive” throughout. For the same molecule, the Potency in [3] and in assay [10] was 21.3 µM (active) in each case.
Turning to `c1ccc2cnccc2c1`, the outcome in assay [1] and in assay [9] was inactive. Besides, the Potency result in assay [2], in [3], in [4], in assay [5], in assay [7] and in assay [8] was “inactive” in each case. Moreover, the Potency entry in assay [10] is “inactive”.
On to `CCCC(=O)OC/C=C(\C)CCC=C(C)C`, for which the molecule was classed as inactive in assay [1] and in assay [9]. Also, the Potency entry in assay [2], in assay [3], in assay [4], in assay [7], in [8] and in assay [10] was “inactive” in each case. Further, in assay [5], the Potency was 49 µM (active).
For the molecule `CCCCCCCCCCCCCCC(=O)NC(CO)CCCCCCCCCCCCCC` (stereo not given), the molecule was classed as inactive in [1] and in assay [9]. Besides, the Potency result in [2], in [3], in assay [4], in assay [5], in assay [7] and in assay [8] was “inactive” each time. Besides, the Potency entry in assay [10] is “inactive”.
As for `CC(C)Nc1ccccc1`, the molecule was classed as inactive in [1] and in assay [9]. In addition, the Potency entry in [2], in [3], in [4], in assay [5], in assay [7] and in [8] was “inactive” each time. Moreover, the Potency result in assay [10] is “inactive”.
`CC(=O)Nc1ccc(OC(=O)c2ccccc2OC(C)=O)cc1`: the outcome in assay [1] and in assay [9] was inactive. In addition, the Potency entry in [2], in assay [3], in assay [4], in [6], in assay [7] and in assay [8] was “inactive” each time. Moreover, the Potency entry in assay [10] was “inactive”.
For the molecule `CSc1cnccn1`, the molecule was classed as inactive in [1] and in [9]. Further, the Potency entry in assay [2], in assay [3], in [4], in [6], in [7] and in assay [8] was “inactive” in each case. The Potency entry in assay [10] was “inactive”.
In the case of `O=C(NCN1CCOCC1)c1cnccn1`, the molecule was called inactive in [1] and in [9]. Further, the Potency entry in assay [2], in [3], in assay [4], in assay [6], in assay [7] and in assay [8] was “inactive” throughout. The Potency result in [10] is “inactive”.
For `CCN(CC)CCN`, the call in assay [1] and in assay [9] was inactive. Further, the Potency entry in [2], in [3], in [4], in [6], in [7] and in assay [8] was “inactive” each time. In addition, the Potency entry in assay [10] is “inactive”.
As for `C/C(CC(C)C)=N\O`, the molecule was called inactive in assay [1] and in [9]. Also, the Potency result in [2], in assay [3], in [4], in assay [5], in [7] and in assay [8] was “inactive” in each case. Further, the Potency result in assay [10] was “inactive”.
For the molecule `CCCCOCC(C)O` (stereo not given), the molecule was classed as inactive in assay [1] and in assay [9]. Besides, the Potency entry in assay [2], in assay [3], in assay [4], in assay [6], in assay [7] and in assay [8] was “inactive” throughout. Further, the Potency entry in [10] is “inactive”.
Turning to `C=CCN1C[C@H](C(=O)N(CCCN(C)C)C(=O)NCC)C[C@@H]2c3cccc4[nH]cc(c34)C[C@H]21`, the molecule was called inactive in assay [1] and in [9]. The Potency entry in [2], in assay [3], in assay [4], in assay [5], in [7] and in assay [8] was “inactive” throughout. The Potency result in [10] was “inactive”.
Take `CC(=O)O[C@H]1C[C@@H]2CC[C@@]1(C)C2(C)C`: the call in [1] and in assay [9] was inactive. The Potency entry in [2], in [3], in assay [4], in assay [5], in assay [7] and in assay [8] was “inactive” throughout. For the same molecule, the Potency entry in assay [10] is “inactive”.
In the case of `O=C1CCC(=O)N1Cl`, the molecule was classed as inactive in [1] and in [9]. Moreover, the Potency entry in assay [2], in assay [3], in assay [4], in assay [5], in assay [7] and in [8] was “inactive” in each case. Further, in [10], the Potency entry is “inactive”.
